Data taken from PubChem BioAssay (NCATS).
Results filed as inconclusive are left out. The source made the active and inactive calls. Unless noted, the call rests on the fitted dose curve; in most records, active means well fitted curve in the direction sought with a large enough effect; inconclusive means small, poorly fitted or top-dose-only effect, or another doubt; inactive means no such curve, though single readings can be large; an effect the other way counts as inactive or inconclusive.

Legend:
[1] = target: ATP-dependent 6-phosphofructokinase (Trypanosoma brucei brucei) (UniProt O15648); assay: qHTS Assay to Find Inhibitors of T. brucei phosphofructokinase: hit validation (AID 492961);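 further: luminescence reports ADP formed as PFK phosphorylates fructose-6-phosphate with ATP; on the % scale 0 is the no-effect control and ±100 the full control effect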
Outline: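 Inhibition of parasite PFK is measured as reduced ADP formation, quantified via luciferase after ATP depletion. Assay used 0.1 mM ATP, 0.5 mM F6P, 1.25 nM enzyme, 45 min incubation.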

[2] = target: Ubiquitin carboxyl-terminal hydrolase 1 (Homo sapiens) (UniProt O94782); assay: Inhibitors of USP1/UAF1: Pilot qHTS (AID 504865);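 further: rhodamine fluorescence freed from ubiquitin-rhodamine substrate followed over time; top concentration of the series differs between compounds; on the % scale 0 is the no-effect control and ±100 the full control effect; nearly all actives have a fitted effect of over 35% in size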
Outline: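 1nM USP1/UAF1 + cpd, 15 min RT; start w/ Ub-Rho 150nM final; kinetic FL 480/540 nm, 6 reads q60 s. Buffer 50mM HEPES pH 7.8, 0.5mM EDTA, 1mM TCEP, 0.01% Tween-20, 0.1 mg/ml BSA.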

[3] = target: Luciferin 4-monooxygenase (Photinus pyralis) (UniProt P08659); assay: Biochemical firefly luciferase enzyme assay for NPC (AID 624030);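 further: purified P. pyralis luciferase at 10 nM with luciferin and ATP substrate; 0% = DMSO and -100% = full luciferase inhibition by PTC124 control; nearly all actives have a fitted effect of over 70% in size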
Outline: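 Purified P. pyralis luciferase at 10 nM in 50 mM Tris Acetate (final), luminescence read within 5 minutes of enzyme addition to compounds. Activity normalised to PTC124 versus DMSO; concentration-response curves classed by r2, magnitude and activity.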

[4] = S16 Schwann cell viability assay (CellTiter-Glo assay) (AID 624031);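 further: cellular ATP luminescence as a viability measure; plate controls were DMSO-treated cells for no effect and cell-free wells for full effect; nearly all actives have a fitted effect of over 70% in size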
Outline: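 Luminescent ATP read-out (CellTiter-Glo) after 24 h compound exposure of native S16 rat Schwann cells at 37 °C. Signals were normalized between cell-free wells and DMSO-treated cells, set as 0% activity.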

[5] = S16 Schwann cell PMP22 intronic element firefly luciferase assay (AID 624032);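 further: plate controls were DMSO for no effect and PTC124 positive control mean for full effect; nearly all actives have a fitted effect of over 30% in size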
Outline: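 Rat S16 Schwann cells stably carrying firefly luciferase driven by a PMP22 intronic element, in 10% FBS, treated 24 h at 37 C. ONE-Glo luminescence normalized to PTC124 control and DMSO (0%); curves classed by r2, magnitude and activity.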

[6] = S16 Schwann cell PMP22 intronic element beta-lactamase assay (AID 624044; calls by dose curve;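 further: 0% = DMSO and -100% = potassium clavulanate positive control; nearly all actives have a fitted effect of over 15% in size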); conditions: S16 rat Schwann cells, PMP22 element beta-lactamase FRET, 24 h; ratio activity, negative = inhibition: at 38.3 µM (top of the series)
Outline: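 Rat S16 Schwann cells with beta-Lac driven by a PMP22 intronic element, compound-treated 24 h at 37 °C. LiveBLAzer FRET B/G read: 460 nm normalized to potassium clavulanate vs DMSO; 535 nm FRET as viability; concentration-effect curves classified.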

[7] = qHTS profiling for inhibitors of Plasmodium falciparum proliferation (AID 504749);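 further: 0% = DMSO vehicle and full inhibition = artemisinin control; nearly all actives have a fitted effect of over 60% in size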; conditions: P. falciparum in erythrocytes, SYBR Green DNA, 72 h, at 28.7 µM (top of the series)
Outline: (§1)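 Readout was DNA-dye fluorescence from lysed cultures, ex 485/em 535 nm. Parasitized red cells had grown 72 h with compound; data scaled between 0.29 uM artemisinin and DMSO wells and corrected using vehicle-only plates.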

3D7 = assay: as above; conditions: P. falciparum in erythrocytes, SYBR Green DNA, 72 h; series mostly up to 28.7 µM
Outline: as §1

7G8 = assay: as above; conditions: P. falciparum in erythrocytes, SYBR Green DNA, 72 h; series mostly up to 28.7 µM
Outline: as §1

AA1029 = assay: as above; conditions: P. falciparum in erythrocytes, SYBR Green DNA, 72 h; series mostly up to 28.7 µM
Outline: as §1

AS120 = assay: as above; conditions: P. falciparum in erythrocytes, SYBR Green DNA, 72 h; series mostly up to 28.7 µM
Outline: as §1

ATS189 = assay: as above; conditions: P. falciparum in erythrocytes, SYBR Green DNA, 72 h; series mostly up to 28.7 µM
Outline: as §1

ATS95 = assay: as above; conditions: P. falciparum in erythrocytes, SYBR Green DNA, 72 h; series mostly up to 28.7 µM
Outline: as §1

C2A = assay: as above; conditions: P. falciparum in erythrocytes, SYBR Green DNA, 72 h; series mostly up to 28.7 µM
Outline: as §1

CP185 = assay: as above; conditions: P. falciparum in erythrocytes, SYBR Green DNA, 72 h; series mostly up to 28.7 µM
Outline: as §1

CP191 = assay: as above; conditions: P. falciparum in erythrocytes, SYBR Green DNA, 72 h; series mostly up to 28.7 µM
Outline: as §1

CP192 = assay: as above; conditions: P. falciparum in erythrocytes, SYBR Green DNA, 72 h; series mostly up to 28.7 µM
Outline: as §1

CP194 = assay: as above; conditions: P. falciparum in erythrocytes, SYBR Green DNA, 72 h; series mostly up to 28.7 µM
Outline: as §1

CP201 = assay: as above; conditions: P. falciparum in erythrocytes, SYBR Green DNA, 72 h; series mostly up to 28.7 µM
Outline: as §1

CP203 = assay: as above; conditions: P. falciparum in erythrocytes, SYBR Green DNA, 72 h; series mostly up to 28.7 µM
Outline: as §1

CP211 = assay: as above; conditions: P. falciparum in erythrocytes, SYBR Green DNA, 72 h; series mostly up to 28.7 µM
Outline: as §1

CP215 = assay: as above; conditions: P. falciparum in erythrocytes, SYBR Green DNA, 72 h; series mostly up to 28.7 µM
Outline: as §1

CP217 = assay: as above; conditions: P. falciparum in erythrocytes, SYBR Green DNA, 72 h; series mostly up to 28.7 µM
Outline: as §1

CP237 = assay: as above; conditions: P. falciparum in erythrocytes, SYBR Green DNA, 72 h; series mostly up to 28.7 µM
Outline: as §1

CP238 = assay: as above; conditions: P. falciparum in erythrocytes, SYBR Green DNA, 72 h; series mostly up to 28.7 µM
Outline: as §1

CP247 = assay: as above; conditions: P. falciparum in erythrocytes, SYBR Green DNA, 72 h; series mostly up to 28.7 µM
Outline: as §1

CP250 = assay: as above; conditions: P. falciparum in erythrocytes, SYBR Green DNA, 72 h; series mostly up to 28.7 µM
Outline: as §1

CP252 = assay: as above; conditions: P. falciparum in erythrocytes, SYBR Green DNA, 72 h; series mostly up to 28.7 µM
Outline: as §1

CP256 = assay: as above; conditions: P. falciparum in erythrocytes, SYBR Green DNA, 72 h; series mostly up to 28.7 µM
Outline: as §1

CP260 = assay: as above; conditions: P. falciparum in erythrocytes, SYBR Green DNA, 72 h; series mostly up to 28.7 µM
Outline: as §1

CP262 = assay: as above; conditions: P. falciparum in erythrocytes, SYBR Green DNA, 72 h; series mostly up to 28.7 µM
Outline: as §1

CP265 = assay: as above; conditions: P. falciparum in erythrocytes, SYBR Green DNA, 72 h; series mostly up to 28.7 µM
Outline: as §1

CP266 = assay: as above; conditions: P. falciparum in erythrocytes, SYBR Green DNA, 72 h; series mostly up to 28.7 µM
Outline: as §1

CP268 = assay: as above; conditions: P. falciparum in erythrocytes, SYBR Green DNA, 72 h; series mostly up to 28.7 µM
Outline: as §1

CP269 = assay: as above; conditions: P. falciparum in erythrocytes, SYBR Green DNA, 72 h; series mostly up to 28.7 µM
Outline: as §1

CP286 = assay: as above; conditions: P. falciparum in erythrocytes, SYBR Green DNA, 72 h; series mostly up to 28.7 µM
Outline: as §1

CP291 = assay: as above; conditions: P. falciparum in erythrocytes, SYBR Green DNA, 72 h; series mostly up to 28.7 µM
Outline: as §1

CP297 = assay: as above; conditions: P. falciparum in erythrocytes, SYBR Green DNA, 72 h; series mostly up to 28.7 µM
Outline: as §1

CP305 = assay: as above; conditions: P. falciparum in erythrocytes, SYBR Green DNA, 72 h; series mostly up to 28.7 µM
Outline: as §1

CP315 = assay: as above; conditions: P. falciparum in erythrocytes, SYBR Green DNA, 72 h; series mostly up to 28.7 µM
Outline: as §1

CP325 = assay: as above; conditions: P. falciparum in erythrocytes, SYBR Green DNA, 72 h; series mostly up to 28.7 µM
Outline: as §1

CP329 = assay: as above; conditions: P. falciparum in erythrocytes, SYBR Green DNA, 72 h; series mostly up to 28.7 µM
Outline: as §1

CP335 = assay: as above; conditions: P. falciparum in erythrocytes, SYBR Green DNA, 72 h; series mostly up to 28.7 µM
Outline: as §1

DFO2036 = assay: as above; conditions: P. falciparum in erythrocytes, SYBR Green DNA, 72 h; series mostly up to 28.7 µM
Outline: as §1

DIV14 = assay: as above; conditions: P. falciparum in erythrocytes, SYBR Green DNA, 72 h; series mostly up to 28.7 µM
Outline: as §1

DIV17 = assay: as above; conditions: P. falciparum in erythrocytes, SYBR Green DNA, 72 h; series mostly up to 28.7 µM
Outline: as §1

DIV30 = assay: as above; conditions: P. falciparum in erythrocytes, SYBR Green DNA, 72 h; series mostly up to 28.7 µM
Outline: as §1

Dd2 = assay: as above; conditions: P. falciparum in erythrocytes, SYBR Green DNA, 72 h; series mostly up to 28.7 µM
Outline: as §1

ECU = assay: as above; conditions: P. falciparum in erythrocytes, SYBR Green DNA, 72 h; series mostly up to 28.7 µM
Outline: as §1

FAB9 = assay: as above; conditions: P. falciparum in erythrocytes, SYBR Green DNA, 72 h; series mostly up to 28.7 µM
Outline: as §1

GB4 = assay: as above; conditions: P. falciparum in erythrocytes, SYBR Green DNA, 72 h; series mostly up to 28.7 µM
Outline: as §1

HB3 = assay: as above; conditions: P. falciparum in erythrocytes, SYBR Green DNA, 72 h; series mostly up to 28.7 µM
Outline: as §1

ICS = assay: as above; conditions: P. falciparum in erythrocytes, SYBR Green DNA, 72 h; series mostly up to 28.7 µM
Outline: as §1

JCK = assay: as above; conditions: P. falciparum in erythrocytes, SYBR Green DNA, 72 h; series mostly up to 28.7 µM
Outline: as §1

N140 = assay: as above; conditions: P. falciparum in erythrocytes, SYBR Green DNA, 72 h; series mostly up to 28.7 µM
Outline: as §1

P93_24 = assay: as above; conditions: P. falciparum in erythrocytes, SYBR Green DNA, 72 h; series mostly up to 28.7 µM
Outline: as §1

P94_40 = assay: as above; conditions: P. falciparum in erythrocytes, SYBR Green DNA, 72 h; series mostly up to 28.7 µM
Outline: as §1

PAD = assay: as above; conditions: P. falciparum in erythrocytes, SYBR Green DNA, 72 h; series mostly up to 28.7 µM
Outline: as §1

PC15 = assay: as above; conditions: P. falciparum in erythrocytes, SYBR Green DNA, 72 h; series mostly up to 28.7 µM
Outline: as §1

PC26 = assay: as above; conditions: P. falciparum in erythrocytes, SYBR Green DNA, 72 h; series mostly up to 28.7 µM
Outline: as §1

PC49 = assay: as above; conditions: P. falciparum in erythrocytes, SYBR Green DNA, 72 h; series mostly up to 28.7 µM
Outline: as §1

SC27B = assay: as above; conditions: P. falciparum in erythrocytes, SYBR Green DNA, 72 h; series mostly up to 28.7 µM
Outline: as §1

TAB109 = assay: as above; conditions: P. falciparum in erythrocytes, SYBR Green DNA, 72 h; series mostly up to 28.7 µM
Outline: as §1

TAB113 = assay: as above; conditions: P. falciparum in erythrocytes, SYBR Green DNA, 72 h; series mostly up to 28.7 µM
Outline: as §1

TAB165 = assay: as above; conditions: P. falciparum in erythrocytes, SYBR Green DNA, 72 h; series mostly up to 28.7 µM
Outline: as §1

W2 = assay: as above; conditions: P. falciparum in erythrocytes, SYBR Green DNA, 72 h; series mostly up to 28.7 µM
Outline: as §1

Sequence of ATP-dependent 6-phosphofructokinase (Trypanosoma brucei brucei) (O15648 whole entry, looked up): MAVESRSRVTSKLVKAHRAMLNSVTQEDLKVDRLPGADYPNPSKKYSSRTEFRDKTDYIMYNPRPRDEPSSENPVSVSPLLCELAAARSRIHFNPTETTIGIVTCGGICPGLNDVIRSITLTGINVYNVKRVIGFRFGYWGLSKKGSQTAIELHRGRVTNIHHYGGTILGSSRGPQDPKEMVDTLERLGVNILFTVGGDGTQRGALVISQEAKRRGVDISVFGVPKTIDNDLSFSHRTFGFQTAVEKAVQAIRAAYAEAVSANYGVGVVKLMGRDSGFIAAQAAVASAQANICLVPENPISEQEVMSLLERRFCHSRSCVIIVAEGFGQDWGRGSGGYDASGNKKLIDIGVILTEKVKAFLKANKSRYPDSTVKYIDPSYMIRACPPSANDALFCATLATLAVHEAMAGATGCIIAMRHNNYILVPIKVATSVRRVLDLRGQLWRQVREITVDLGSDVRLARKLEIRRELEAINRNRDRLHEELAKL
Sequence of Luciferin 4-monooxygenase (Photinus pyralis) (P08659 whole entry, looked up): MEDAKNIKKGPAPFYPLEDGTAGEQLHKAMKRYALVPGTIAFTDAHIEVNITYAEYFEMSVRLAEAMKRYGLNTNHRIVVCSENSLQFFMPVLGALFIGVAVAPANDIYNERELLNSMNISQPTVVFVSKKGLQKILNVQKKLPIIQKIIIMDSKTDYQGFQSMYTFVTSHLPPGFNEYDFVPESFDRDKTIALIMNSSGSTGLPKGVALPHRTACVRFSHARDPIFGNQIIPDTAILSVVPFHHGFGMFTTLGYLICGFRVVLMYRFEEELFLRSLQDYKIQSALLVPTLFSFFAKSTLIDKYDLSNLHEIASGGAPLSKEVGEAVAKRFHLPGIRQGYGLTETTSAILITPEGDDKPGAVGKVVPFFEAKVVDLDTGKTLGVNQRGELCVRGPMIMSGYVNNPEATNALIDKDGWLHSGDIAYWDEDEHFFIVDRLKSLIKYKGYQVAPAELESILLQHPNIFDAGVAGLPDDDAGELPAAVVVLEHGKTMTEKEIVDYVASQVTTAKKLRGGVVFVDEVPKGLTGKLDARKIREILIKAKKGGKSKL
Sequence of Ubiquitin carboxyl-terminal hydrolase 1 (Homo sapiens) (O94782 whole entry, looked up): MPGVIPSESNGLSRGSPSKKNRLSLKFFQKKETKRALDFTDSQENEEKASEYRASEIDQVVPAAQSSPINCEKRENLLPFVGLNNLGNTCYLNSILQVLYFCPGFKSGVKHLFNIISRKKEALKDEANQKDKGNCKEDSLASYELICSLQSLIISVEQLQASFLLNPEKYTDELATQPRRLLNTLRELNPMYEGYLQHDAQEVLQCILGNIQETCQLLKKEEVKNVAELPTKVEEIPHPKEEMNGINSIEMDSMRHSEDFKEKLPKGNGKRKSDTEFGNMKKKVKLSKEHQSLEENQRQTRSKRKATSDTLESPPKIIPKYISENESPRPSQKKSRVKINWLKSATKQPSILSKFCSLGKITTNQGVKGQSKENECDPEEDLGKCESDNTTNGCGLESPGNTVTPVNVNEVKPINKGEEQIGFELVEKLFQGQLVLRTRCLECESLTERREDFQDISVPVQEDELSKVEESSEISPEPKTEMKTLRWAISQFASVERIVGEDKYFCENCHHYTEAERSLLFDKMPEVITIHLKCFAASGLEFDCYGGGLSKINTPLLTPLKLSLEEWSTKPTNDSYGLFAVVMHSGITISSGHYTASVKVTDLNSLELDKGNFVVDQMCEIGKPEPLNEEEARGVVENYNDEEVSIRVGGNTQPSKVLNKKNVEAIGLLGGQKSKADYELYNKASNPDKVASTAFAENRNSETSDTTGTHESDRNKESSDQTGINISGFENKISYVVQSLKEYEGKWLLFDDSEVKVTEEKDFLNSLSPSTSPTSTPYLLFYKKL

CCCC[C@H](O)c1ccccc1
inactive: Potency [1] | Potency [2] | Potency [3] | Potency [4] | Potency [5] | Potency [6] | activity, negative = inhibition ([7]; parasite line A) -2.26% | activity, negative = inhibition ([7]; parasite line B) -1.87% | Potency (3D7) | Potency (7G8) | Potency (AA1029) | Potency (AS120) | Potency (ATS189) | Potency (ATS95) | Potency (C2A) | Potency (CP185) | Potency (CP191) | Potency (CP192) | Potency (CP194) | Potency (CP201) | Potency (CP203) | Potency (CP211) | Potency (CP215) | Potency (CP217) | Potency (CP237) | Potency (CP238) | Potency (CP247) | Potency (CP250) | Potency (CP252) | Potency (CP256) | Potency (CP260) | Potency (CP262) | Potency (CP265) | Potency (CP266) | Potency (CP268) | Potency (CP269) | Potency (CP286) | Potency (CP291) | Potency (CP297) | Potency (CP305) | Potency (CP315) | Potency (CP325) | Potency (CP329) | Potency (CP335) | Potency (DFO2036) | Potency (DIV14) | Potency (DIV17) | Potency (DIV30) | Potency (Dd2) | Potency (ECU) | Potency (FAB9) | Potency (GB4) | Potency (HB3) | Potency (ICS) | Potency (JCK) | Potency (N140) | Potency (P93_24) | Potency (P94_40) | Potency (PAD) | Potency (PC15) | Potency (PC26) | Potency (PC49) | Potency (SC27B) | Potency (TAB109) | Potency (TAB113) | Potency (TAB165) | Potency (W2)
